Results filed as inconclusive are left out. Calls of active or inactive are those of the source. Calls come from the whole dose curve; as a rule, active = well fitted curve in the direction sought with a large enough effect; inconclusive = small, poorly fitted or top-dose-only effect, or another doubt; inactive = no such curve, though single readings can be large; an effect the other way counts as inactive or inconclusive.
Tests used:
[1] = qHTS for Inhibitors of Plasmodium falciparum (DD2) proliferation (AID 504314);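 note: parasite DNA measured by SYBR Green fluorescence after red cell lysis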; details: P. falciparum Dd2 in erythrocytes, SYBR Green growth, 72 h; series mostly up to 1.12 µM
Method in brief: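 SYBR Green DNA-fluorescence growth assay: infected RBCs at 0.3% parasitemia, 2.5% hematocrit, 72 h compound exposure, 37C, 5% CO2; overnight lysis with dye at RT; normalized to 0.29 uM artemisinin and vehicle.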

[2] = qHTS for Inhibitors of Plasmodium falciparum (GB4) proliferation (AID 504315); note: nearly all actives have a fitted effect of over 50% in size; details: P. falciparum GB4 in erythrocytes, SYBR Green DNA, 72 h; series mostly up to 6.7 µM
Method in brief: (§1)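 Parasite growth measured as SYBR Green DNA fluorescence (ex 485, em 535 nm) after overnight lysis following 72 h culture at 37 °C, 0.3% parasitemia, 2.5% hematocrit. Values normalized against DMSO and 0.29 uM artemisinin controls, with plate-stack correction.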

[3] = qHTS for Inhibitors of Plasmodium falciparum (7G8) proliferation (AID 504316); note: nearly all actives have a fitted effect of over 65% in size; details: P. falciparum 7G8 in erythrocytes, SYBR Green DNA, 72 h; series mostly up to 6.7 µM
Method in brief: as §1

[4] = qHTS for Inhibitors of Plasmodium falciparum (HB3) proliferation (AID 504318); note: nearly all actives have a fitted effect of over 60% in size; details: P. falciparum HB3 in erythrocytes, SYBR Green DNA, 72 h; series mostly up to 7.21 µM
Method in brief: as §1

[5] = qHTS for Inhibitors of Plasmodium falciparum (CP250) proliferation (AID 504320); details: P. falciparum CP250 in erythrocytes, SYBR Green DNA, 72 h; series mostly up to 6.7 µM
Method in brief: as §1

Measured: Potency

COC(=O)C1=C(C)N(Cc2ccco2)C(=O)N[C@@H]1c1ccco1
inactive: [1] | [2] | [3] | [4] | [5]

C=CCN1c2ccccc2[C@]23C[C@@H](C(=O)OC)N(C(C)=O)C2=NC(C(=O)OC)=C(C(=O)OC)[C@H]13
inactive: [1] | [2] | [3] | [4] | [5]

COC(=O)CCCC1=CC2=C(c3ccccc3)C(=O)C(C)(OC(=O)C3CCCC3)C(=O)C2=CN1Cc1ccccc1 (stereo not drawn)
inactive: [1] | [2] | [3] | [4] | [5]

CCOC(=O)[C@@]1([C@@H](NC(=O)OC)c2cccc(F)c2)CCCC1=O
inactive: [1] | [2] | [3] | [4] | [5]

COC(=O)CCC(=O)OC1(C)C(=O)C=C2C=C(C3CC3)N(c3ccccc3)C=C2C1=O (stereo not drawn)
inactive: [1]

COC(=O)CCCC1=CC2=CC(=O)C(C)(OC(=O)c3cccs3)C(=O)C2=CN1CC1CC1 (stereo not drawn)
inactive: [1] | [2] | [3] | [4] | [5]

CCCCC1=CC2=C(c3ccco3)C(=O)C(C)(OC(=O)c3ccc(OC)cc3)C(=O)C2=CN1CCOC (stereo not drawn)
inactive: [1] | [2] | [3] | [4] | [5]

CCCCC1=CC2=CC(=O)C(C)(OC(=O)CC)C(=O)C2=CN1c1ccc(OC)cc1 (stereo not drawn)
inactive: [1] | [2] | [3] | [4] | [5]

COC(=O)N[C@@H](c1ccccc1)[C@]1(C(=O)OC)CCCC1=O
inactive: [1] | [2] | [3] | [4] | [5]

C=CCN1C=C2C(=O)C(C)(OC(=O)CCC(=O)OC)C(=O)C(Br)=C2C=C1c1ccc(OC)cc1 (stereo not drawn)
inactive: [1] | [2] | [3] | [4] | [5]

COc1cccc([C@@H]2Oc3ccc(Br)cc3C(=O)[C@@H]2OC(=O)Nc2cc(OC)c(OC)c(OC)c2)c1
inactive: [1] | [2] | [3] | [4] | [5]

COC(=O)CCC(=O)OC1(C)C(=O)C=C2C=C(C3CC3)N(CCN3CCOCC3)C=C2C1=O (stereo not drawn)
inactive: [1] | [2] | [3] | [4] | [5]

COC(=O)CCCC1=CC2=CC(=O)C(C)(OC(=O)CCc3ccccc3)C(=O)C2=CO1 (stereo not drawn)
inactive: [1] | [2] | [3] | [5]

CCN1C(=O)N[C@@H](c2cccs2)C(C(C)=O)=C1C
inactive: [1] | [2] | [3] | [5]

COc1cccc([C@@H]2Oc3ccc(Br)cc3[C@H](O)[C@@H]2O)c1
inactive: [1] | [2] | [3] | [4] | [5]

CC#CCN1c2ccccc2[C@]23C[C@@H](C(=O)OC)N(C(=O)c4ccco4)C2=NC(C(=O)OC)=C(C(=O)OC)[C@H]13
inactive: [1] | [2] | [3] | [4] | [5]

COCC(=O)N1CCc2nc(COc3ccccc3)c3c(c2C1)CO[C@@H](C)C3
inactive: [1] | [2] | [3] | [4] | [5]

CCCCC1=CC2=CC(=O)C(C)(OC(=O)CC)C(=O)C2=CN1C1CCCC1 (stereo not drawn)
inactive: [1] | [2] | [3] | [4] | [5]

CCN(CC)CCCN1C=C2C(=O)C(C)(OC(=O)CCc3ccccc3)C(=O)C=C2C=C1c1ccc(C#N)cc1 (stereo not drawn)
inactive: [1] | [2] | [3] | [4] | [5]

COC(=O)C1=C(C(=O)OC)[C@@H]2N(Cc3ccccc3)c3ccccc3[C@@]23CCC(=O)N(CC2CCCCC2)C3=N1
inactive: [1] | [2] | [3] | [4] | [5]

CCN(CC)CCCN1C=C2C(=O)C(C)(OC(=O)CCC(=O)OC)C(=O)C(Br)=C2C=C1c1ccc(OC)cc1 (stereo not drawn)
inactive: [1] | [2] | [3] | [4] | [5]

C=CCOC(=O)N[C@H](C(C(=O)OC)=C(C)NCc1ccccc1)c1ccc(C)cc1
inactive: [1] | [2] | [3] | [4] | [5]

COC(=O)C1=C(C(=O)OC)[C@@H]2N(C)c3ccc(OC)cc3[C@@]23C[C@@H](C(=O)OC)N(S(=O)(=O)c2cccs2)C3=N1
inactive: [1] | [2] | [3] | [5]

CCOC(=O)CN1C(=O)N[C@@H](CCc2ccccc2)[C@@H](C(=O)OC)[C@H]1C
inactive: [1] | [2] | [3] | [4] | [5]

CCN1C(=O)N[C@H](c2ccc(Br)cc2)C(C(=O)OC)=C1C
inactive: [1] | [2] | [3] | [4] | [5]

CC#CCN1c2ccccc2[C@]23C[C@@H](C(=O)OC)N(C(=O)CC(C)C)C2=NC(C(=O)OC)=C(C(=O)OC)[C@H]13
inactive: [1] | [2] | [3] | [4] | [5]
